Laboratory results reported in PubChem BioAssay AID1851 (National Center for Advancing Translational Sciences (NCATS), 2009).
Values joined by “and” are separate entries in the source; they are usually repeats but may differ in a detail not shown here. Equal values may be shown once. Out of some 16,000 compounds screened, about 5,800 (36%) were called active. Inconclusive results (about 23%) are left out. Calls follow the shape of the dose curve; as a rule, active = well fitted curve in the direction sought with a large enough effect; inconclusive = small, poorly fitted or top-dose-only effect, or effect the other way; inactive = no such curve, though single readings can be large or run the other way. The list shows a part of the results. A structure can be active in one record and inactive in another.
% is scaled to controls: 0 for no effect and ±100 for the full control effect.

Each compound was assayed against Cytochrome P450 2C19 (Homo sapiens) (UniProt P33261) (assay: Cytochrome panel assay with activity outcomes). Conditions: recombinant CYP, pro-luciferin dealkylation, luminescence, p450-cyp2c19; series mostly up to 57.1 µM; activity, negative = inhibition: at the top concentration.
Chain of Cytochrome P450 2C19 (Homo sapiens) (P33261 whole entry, looked up): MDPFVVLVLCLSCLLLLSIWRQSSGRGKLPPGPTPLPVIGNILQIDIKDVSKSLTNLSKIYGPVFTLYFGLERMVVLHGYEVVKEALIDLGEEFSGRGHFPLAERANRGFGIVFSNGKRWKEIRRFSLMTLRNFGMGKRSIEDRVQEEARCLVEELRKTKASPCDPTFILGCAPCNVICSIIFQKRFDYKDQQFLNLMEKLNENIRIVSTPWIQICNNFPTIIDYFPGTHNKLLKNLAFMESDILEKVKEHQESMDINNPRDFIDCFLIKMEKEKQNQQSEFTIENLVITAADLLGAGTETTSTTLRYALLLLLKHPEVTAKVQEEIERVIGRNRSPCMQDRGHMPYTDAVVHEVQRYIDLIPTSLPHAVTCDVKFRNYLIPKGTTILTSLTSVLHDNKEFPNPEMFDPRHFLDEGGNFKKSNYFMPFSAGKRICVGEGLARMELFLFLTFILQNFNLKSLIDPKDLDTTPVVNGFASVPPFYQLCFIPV
For `COc1cccc([C@@H]2Oc3ccc(OC)cc3/C(=N/O[C@@H](C)c3cn([C@H]4COC[C@H]4O)nn3)[C@@H]2O)c1`, the “activity, negative = inhibition” value was -35.4% [at 11.4 µM] (inactive). In the case of `CC(Sc1ccc2c(c1)OCCO2)C(=O)Nc1ncc(Cl)cc1Cl` (configuration not stated), the AC50 is reported as 2.82 µM (active). With `O=C(OCCNC(=O)c1ccc2ccccc2n1)c1ccc(F)cc1` the AC50 was 7.94 µM (active). For `O=C(c1cccc(F)c1)N1CCC2(CC1)CN(c1ccc(-c3ccccc3)cc1)C2`, the “activity, negative = inhibition” value was -6.52% (inactive). `CC(C)CCn1nnnc1C(c1ccc(F)cc1)N1CCN(C(=O)c2ccco2)CC1` (configuration not stated) was tested, and the AC50 was 4.47 µM (active). For `O=C(O)C[C@H](NC(=O)CP(=O)(O)O)C(=O)O.[NH-][C@@H]1CCCC[C@@H]1[NH-].[Pt]`, the activity, negative = inhibition was -14.4% [at 11.4 µM] (inactive). `Cc1cc2c(cc1C)-c1nnc(-c3ccc4ccccc4n3)n1C(C)(C)C2` was tested, and the “activity, negative = inhibition” value was -15.6% (inactive). For `CCOC(=O)c1ccc(Nc2nc(-c3cccnc3)nc3ccccc23)cc1`, the AC50 was 3.55 µM (active). `CCOCCCNC(=O)CCS(=O)(=O)Cc1ccc(C)cc1` was tested, and the “activity, negative = inhibition” value was -54.9% (inactive). `O=C(Nc1ccc(OC(=O)c2cccnc2)cc1)c1cccnc1` was tested, and the “activity, negative = inhibition” value was 15.1% (inactive). With `CCOc1ccc(CCNC(=O)C2CCN(S(=O)(=O)CC)CC2)cc1OCC` the “activity, negative = inhibition” value was -24.6% (inactive). For `O=C(O)c1ccccc1C(=O)NNc1ccc(F)cc1`, the “activity, negative = inhibition” value was -84.8% (inactive). `CS(=O)(=O)N1CCC[C@@]2(CCN(C(=O)Nc3cccc(C#N)c3)C2)C1` was tested, and the “activity, negative = inhibition” value was 26.6% (inactive). With `NS(=O)(=O)c1ccc(N=Nc2ncccc2O)cc1` the “activity, negative = inhibition” value was -17% [at 11.4 µM] (inactive). `COc1ccc(CNc2ncnc3ccc(-c4ccoc4)cc23)c(OC)c1` was tested, and the AC50 was 7.94 µM (active). For `C[C@@H](C(=O)O)c1ccc(-c2ccccc2)c(F)c1`, the AC50 was “inactive and 631 nM (active)”. In the case of `CC(C)(C)c1ccc(CN(Cc2ccco2)Cc2nnnn2C2CCCC2)cc1`, the AC50 is reported as 2.24 µM (active). In the case of `CCSc1nnc(NC(=O)COc2ccc3ccccc3c2)s1`, the AC50 is reported as 0.282 µM (active). In the case of `Cn1cnc([N+](=O)[O-])c1Sc1nc(N)nc2c1ncn2[C@H]1C[C@H](O)[C@@H](CO)O1`, the activity, negative = inhibition is reported as 8.27% [at 11.4 µM] (inactive). `Cn1c(=O)[nH]c2ncn(C)c2c1=O` was tested, and the “activity, negative = inhibition” value was -8.51% (inactive). `Cn1c(=O)c2[nH]c(C3CCCC3)nc2n(C)c1=O` was tested, and the “activity, negative = inhibition” value was 36.3% (inactive). With `COc1ccc(C(=O)N/N=C2/C(=O)c3c(C)cc(C)cc3CC2(C)C)cc1` the AC50 was 3.98 µM (active). For `Clc1ccc(-c2cc3ccccc3[nH]2)cc1`, the AC50 was 3.16 µM (active). With `Cc1nn(-c2ccccc2)c(C)c1/C=N/NC(=O)c1cc(-c2ccc(Cl)s2)[nH]n1` the AC50 was 10 µM (active). In the case of `Cc1cc([N+](=O)[O-])nn1Cc1ccccc1F`, the AC50 is reported as 11.2 µM (active). In the case of `CC(=O)c1ccc(-n2nnnc2SCC(=O)Nc2cccc(NC(=O)c3ccco3)c2)cc1`, the AC50 is reported as 3.16 µM (active). For `O=C(O)C[C@H](S)C(=O)O`, the “activity, negative = inhibition” value was 13.1% [at 11.4 µM] (inactive). For `O=S(=O)(NCc1cc(-c2ccccc2)no1)c1ccc(Cl)cc1`, the AC50 was 0.708 µM (active). With `O=C(O)Cc1ccc(O)c(O)c1` the “activity, negative = inhibition” value was -5.87% (inactive). With `Cc1cc(C)nc(Nc2ncc(O)n2-c2ccccc2)n1` the “activity, negative = inhibition” value was -17% (inactive). `O=C(c1ccccc1)[C@H](Nc1ccc2ccccc2c1)c1ccccc1` was tested, and the AC50 was 1 µM (active). For `Nc1nc(SCc2ccccc2[N+](=O)[O-])c2[nH]cnc2n1`, the AC50 was 1 µM (active). In the case of `Cc1nn(C(=O)c2cccnc2)c(C)c1Sc1ccc(Br)cc1`, the AC50 is reported as 0.631 µM (active). In the case of `C1CCc2nnnn2CC1`, the activity, negative = inhibition is reported as 21.2% [at 25.6 µM] (inactive). With `O=S(=O)(Nc1ccc(Cc2ccncc2)cc1)c1ccc(Br)cc1` the AC50 was 0.0224 µM (active). For `O=C(Oc1ccccc1)N1CCC2(CC1)CN(c1ccccn1)C2`, the “activity, negative = inhibition” value was -4.95% (inactive). With `COc1ccc2[nH]cc(CCNc3ncnc4ccc(-c5ccc6c(c5)OCO6)cc34)c2c1` the AC50 was 1.58 µM (active). In the case of `COCCn1c(C)cc2c(c1=O)C(c1ccccc1F)C(C#N)=C(N)O2` (configuration not stated), the “activity, negative = inhibition” value is reported as 17.4% (inactive). `Cc1ccc(S(=O)(=O)CC#CCOC(=O)c2ccc([N+](=O)[O-])cc2)cc1` was tested, and the AC50 was 7.94 µM (active). `Cc1c(NC(=S)/C=C2\N(C)c3ccccc3C2(C)C)c(=O)n(-c2ccccc2)n1C` was tested, and the AC50 was 14.1 µM (active). In the case of `CC(=O)NNC(=O)C(O)(c1ccccc1)c1ccccc1`, the “activity, negative = inhibition” value is reported as 9.3% (inactive). With `COc1ccc(/C(C#N)=C/c2c(-c3ccc(Cl)cc3)nc3c(C)cccn23)cc1` the AC50 was 3.16 µM (active). For `C[C@@H](NCc1cc(Br)cc2[nH]c(=O)c(=O)[nH]c12)P(=O)(O)O`, the “activity, negative = inhibition” value was 19.9% (inactive). For `C[C@@](N)(C(=O)O)c1ccc(S(=O)(=O)O)cc1`, the AC50 was “inactive”. `CN(C)S(=O)(=O)c1ccc(Nc2ccc(O)c3c2C(=O)c2c([N+](=O)[O-])ccc(O)c2C3=O)cc1` was tested, and the activity, negative = inhibition was -34.2% [at 11.4 µM] (inactive). With `O=C(/C=C\c1ccc(O)c(O)c1)O[C@@H]1C[C@](O)(C(=O)O)C[C@@H](O)[C@@H]1O` the activity, negative = inhibition was 5.78% [at 25.6 µM] (inactive). With `COc1cc(C(=O)N2CCN(C(=O)c3ccccc3)CC2)cc(OC)c1OC` the “activity, negative = inhibition” value was -7.85% (inactive).
